The values that follow come from PubChem BioAssay (Tox21).

A number with no mark means an inactive call. Results filed as inconclusive are left out. Active and inactive are the calls of the source. Unless noted, calls follow the shape of the dose curve; as a rule, active = well fitted curve in the direction sought with a large enough effect in the repeat runs; inconclusive = weak or mixed curves; inactive = no such curve, though single readings can be large; an effect the other way counts as inactive or inconclusive.

Experiment [1] can be described thus: A CellTox Green Cytotoxicity Assay to monitor cytotoxicity in HEK293 cells - 32 hour (AID 1224881). Also: nearly all actives have a fitted effect of over 40% in size. In short, it runs like this:
(§1)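 Nonlytic real-time cytotoxicity: HEK293 + CellTox Green reagent plated, 5 h preincubation, pintool compound addition (23 nL in DMSO), 37 C for 40 h, fluorescence measured at successive time points.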

The nature of experiment [2]: A CellTox Green Cytotoxicity Assay to monitor cytotoxicity in HepG2 cells - 0 hour (AID 1224882). Also: nearly all actives have a fitted effect of over 35% in size. The method, boiled down: (§2)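 Read-out is fluorescence of a cyanine dye excluded from live cells that stains DNA of dead HepG2 cells, with signal proportional to cytotoxicity. Plates were read at 0, 8, 16, 24, 32 and 40 h after compound addition.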
Experiment [3] can be described thus: A CellTox Green Cytotoxicity Assay to monitor cytotoxicity in HepG2 cells - 32 hour (AID 1224883). Also: nearly all actives have a fitted effect of over 50% in size. In short, it runs like this: as §2
Experiment [4] in a line: qHTS RealTime-Glo MT Cell Viability Assay in HepG2 cells - 16 hour (AID 1224885). Also: nearly all actives have a fitted effect of over 50% in size. In short, it runs like this:
(§3)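 Cells + NanoLuc/prosubstrate dispensed (600 cells/well) → 5 h at 37 C/5% CO2 → compounds in DMSO transferred → 40 h incubation at 37 C, luminescence read at 0, 8, 16, 24, 32, 40 h.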

Experiment [5] is described as follows: qHTS RealTime-Glo MT Cell Viability Assay in HEK293 cells - 24 hour (AID 1224886). Also: top concentration of the series differs between compounds; nearly all actives have a fitted effect of over 50% in size. In short, it runs like this: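 Tox21 10K qHTS, HEK293, 600 cells/well, RealTime-Glo reagent co-dispensed with cells; 5 h preincubation, compound by pintool, 37 C, luminescence at 0–40 h.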
Experiment [6] in a line: qHTS RealTime-Glo MT Cell Viability Assay in HEK293 cells - 8 hour (AID 1224887). Also: top concentration of the series differs between compounds; nearly all actives have a fitted effect of over 50% in size. In short, it runs like this: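 Cells were seeded together with NanoLuc luciferase and a prosubstrate that viable cells reduce to a luciferase substrate. After a 5 h incubation at 37 C/5% CO2, compounds were added and luminescence was measured repeatedly during 40 h of treatment.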
Experiment [7] is described as follows: A CellTox Green Cytotoxicity Assay to monitor cytotoxicity in HEK293 cells - 16 hour (AID 1224888). Also: nearly all actives have a fitted effect of over 35% in size. The method, boiled down:
as §1

Experiment [8] can be described thus: qHTS RealTime-Glo MT Cell Viability Assay in HepG2 cells - 0 hour (AID 1224889). Also: nearly all actives have a fitted effect of over 50% in size. In short, it runs like this: as §3
A short description of experiment [9]: A CellTox Green Cytotoxicity Assay to monitor cytotoxicity in HepG2 cells - 8 hour (AID 1224890). Also: nearly all actives have a fitted effect of over 45% in size. The method, boiled down: as §2
The nature of experiment [10]: qHTS assay to identify small molecule antagonists of the estrogen receptor alpha (ER-alpha) signaling pathway using the BG1 cell line in the presence of 0.1 nM 17-beta-estradiol - cell viability counter screen (AID 1259241). Also: nearly all actives have a fitted effect of over 40% in size. The method, boiled down:
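Cytotoxicity counter-screen: live-cell protease activity measured by fluorescence (30 min reagent step) in the same wells. Cells were VM7Luc4E2 with endogenous ER-alpha and ERE-driven luciferase, treated 22 hr at 37C alongside 0.1 nM 17beta-estradiol final.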

Experiment [11] is described as follows: qHTS assay to identify small molecule antagonists of the androgen receptor (AR) signaling pathway using the MDA cell line in the presence of 0.5 nM R1881 - cell viability counter screen (AID 1259242). Also: nearly all actives have a fitted effect of over 45% in size. In short, it runs like this:
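Counter screen for cytotoxicity run in the same wells as the AR antagonist reporter screen: MDA-kb2 cells were treated 16 hr with test compounds and 0.5 nM R1881, then live-cell protease activity was measured by fluorescence.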

Experiment [12] addresses Estrogen receptor (Homo sapiens) (UniProt P03372). Briefly: qHTS assay to identify small molecule antagonists of the estrogen receptor alpha (ER-alpha) signaling pathway using the BG1 cell line in the presence of 0.1 nM 17-beta-estradiol (AID 1259244). Also: nearly all actives have a fitted effect of over 50% in size. Also: potency is read from the fitted curve at half-maximal effect. The method, boiled down:
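Cells: VM7Luc4E2, endogenous ER-alpha, 4x ERE-luc stable. Pre-culture 5 d, phenol red-free, charcoal-stripped FBS. Plated 24 h, compound + E2 0.1 nM final, 22 h 37C/5% CO2. Readout ONE-Glo luminescence.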

Experiment [13] in a line: qHTS assay to identify small molecule HDAC inhibitors (AID 1259364). Also: top concentration of the series differs between compounds; nearly all actives have a fitted effect of over 45% in size. The method, boiled down:
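Luminescence from a cell-permeant luminogenic class I/II HDAC substrate reports endogenous deacetylase activity in intact HCT-116 cells treated with compounds for 2 h.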

Experiment [14] is described as follows: qHTS assay to identify small molecule HDAC inhibitors - cell viability counter screen (AID 1259365). The method, boiled down: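 CellTiter-Glo luminescence (30 min, room temperature) reported viability after a 2 h compound exposure at 37 C. Cells: wild-type HCT-116, 1,500 per well, seeded the night before.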
The nature of experiment [15]: qHTS assay to identify small molecule agonists of the sonic hedgehog signaling (Shh) pathway - cell viability counter screen (AID 1259366). Also: nearly all actives have a fitted effect of over 50% in size. In short, it runs like this: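 Cytotoxicity counter screen: CellTiter-Fluor reagent added after 23 h compound exposure, then 1 h at 37C and fluorescence read. Cells were 3T3 Gli1-Luc, seeded 2,000 per well and dosed 4 h post-plating.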

Experiment [16] can be described thus: qHTS assay to identify small molecule antagonists of the sonic hedgehog signaling (Shh) pathway - cell viability counter screen (AID 1259367). Also: nearly all actives have a fitted effect of over 55% in size. In short, it runs like this:
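NIH/3T3-derived Gli1-Luc reporter cells (2,000 per well) rested 4 hr at 37 C, then received DMSO compounds plus conditioned medium. After 23 hr of treatment, CellTiter-Fluor was added for 1 hr at 37C and fluorescence read.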

Experiment [17] is described as follows: qHTS assay to identify small molecule agonists of the sonic hedgehog signaling (Shh) pathway (AID 1259368; calls by dose curve;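 also: NIH/3T3-derived 3T3Gli1-Luc cells carrying a stable Gli1-driven firefly luciferase reporter; series mostly up to about 92 µM; nearly all actives have a fitted effect of over 15% in size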). The method, boiled down:
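3T3Gli1-Luc (NIH/3T3 clone, stable Gli1-Luc); 4 hr pre-incubation, then cpd in DMSO 24 hr, 37 C/5% CO2; luciferase reagent 30 min RT; luminescence.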

For experiment [18], the target named is Androgen receptor (Homo sapiens) (UniProt P10275). Description: qHTS assay to identify small molecule antagonists of the androgen receptor (AR) signaling pathway using the MDA cell line in the presence of 0.5 nM R1881 (AID 1259243). Also: nearly all actives have a fitted effect of over 50% in size. In short, it runs like this:
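Luciferase luminescence is the read-out: compounds are tested for suppressing 0.5 nM R1881-driven MMTV reporter activity in MDA-kb2 cells after 16 hr at 37C.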

The nature of experiment [19]: A CellTox Green Cytotoxicity Assay to monitor cytotoxicity in HEK293 cells - 8 hour (AID 1224884). Also: nearly all actives have a fitted effect of over 35% in size. The method, boiled down: as §1
Experiment [20] can be described thus: qHTS assay to identify small molecule phospholipidosis (PLD) inducers (AID 1259344; active = well fitted curve in the direction sought with a large enough effect; an effect the other way counts as inactive or inconclusive). The method, boiled down: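 HepG2 cells on collagen I, attached 4 h at 37 C, were co-treated with compound and LipidTOX Red dye for 24 h at 37 C, then fixed with paraformaldehyde plus Hoechst 33342 and imaged by high-content microscopy for phospholipid accumulation.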
% is scaled to controls: 0 for no effect and ±100 for the full control effect.

Sequence of Estrogen receptor (Homo sapiens) (P03372 whole entry, looked up): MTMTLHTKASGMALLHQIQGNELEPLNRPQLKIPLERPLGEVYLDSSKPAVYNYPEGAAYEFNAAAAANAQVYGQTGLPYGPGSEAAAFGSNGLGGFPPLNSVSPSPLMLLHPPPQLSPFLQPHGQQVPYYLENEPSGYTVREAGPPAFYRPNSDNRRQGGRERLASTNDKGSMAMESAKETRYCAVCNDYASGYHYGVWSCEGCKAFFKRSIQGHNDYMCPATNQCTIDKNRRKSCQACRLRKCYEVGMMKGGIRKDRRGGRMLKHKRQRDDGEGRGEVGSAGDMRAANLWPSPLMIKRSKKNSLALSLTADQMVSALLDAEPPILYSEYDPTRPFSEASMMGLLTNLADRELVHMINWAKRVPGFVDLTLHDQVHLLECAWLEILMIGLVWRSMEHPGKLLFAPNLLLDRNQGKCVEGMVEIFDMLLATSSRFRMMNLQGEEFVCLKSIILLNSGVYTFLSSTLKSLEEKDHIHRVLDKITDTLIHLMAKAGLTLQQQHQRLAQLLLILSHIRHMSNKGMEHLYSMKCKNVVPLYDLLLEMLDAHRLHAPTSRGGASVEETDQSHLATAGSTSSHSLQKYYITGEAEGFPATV
Sequence of Androgen receptor (Homo sapiens) (P10275 whole entry, looked up): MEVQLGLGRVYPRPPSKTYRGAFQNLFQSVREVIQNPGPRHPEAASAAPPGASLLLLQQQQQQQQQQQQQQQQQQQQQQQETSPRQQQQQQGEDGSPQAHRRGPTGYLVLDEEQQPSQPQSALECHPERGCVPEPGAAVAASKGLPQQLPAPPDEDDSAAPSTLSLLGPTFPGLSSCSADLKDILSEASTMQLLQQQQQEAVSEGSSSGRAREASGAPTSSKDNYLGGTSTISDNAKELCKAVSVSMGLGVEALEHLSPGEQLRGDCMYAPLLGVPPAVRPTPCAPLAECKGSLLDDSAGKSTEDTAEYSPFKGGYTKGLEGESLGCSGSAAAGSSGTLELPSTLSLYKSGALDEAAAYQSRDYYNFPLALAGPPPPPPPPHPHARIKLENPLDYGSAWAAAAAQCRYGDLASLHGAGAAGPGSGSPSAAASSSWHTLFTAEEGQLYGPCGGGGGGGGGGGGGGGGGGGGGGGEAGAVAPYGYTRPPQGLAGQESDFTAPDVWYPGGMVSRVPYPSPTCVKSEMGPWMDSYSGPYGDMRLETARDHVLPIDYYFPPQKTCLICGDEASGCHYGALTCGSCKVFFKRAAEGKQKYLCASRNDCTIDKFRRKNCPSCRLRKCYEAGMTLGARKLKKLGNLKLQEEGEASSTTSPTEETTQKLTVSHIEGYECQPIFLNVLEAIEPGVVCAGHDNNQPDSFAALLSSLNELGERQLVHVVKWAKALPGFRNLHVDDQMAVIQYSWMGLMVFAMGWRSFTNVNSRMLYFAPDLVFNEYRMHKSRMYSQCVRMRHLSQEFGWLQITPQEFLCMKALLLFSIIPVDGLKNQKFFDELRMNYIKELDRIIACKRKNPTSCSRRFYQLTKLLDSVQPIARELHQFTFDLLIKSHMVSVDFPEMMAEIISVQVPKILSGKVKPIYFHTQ

Consider `CCC(C)COC(C)=O` (stereo not drawn), for which the Potency result in experiment [1], in [2], in experiment [3], in experiment [4], in experiment [5] and in [6] was “inactive” each time. The Potency result in experiment [7], in [8], in experiment [9], in experiment [10], in experiment [11] and in [12] was “inactive” in each case. The Potency entry in experiment [13], in [14], in [15], in experiment [16] and in experiment [17] was “inactive” throughout.
Consider `CCOC(=O)c1ccccc1C(=C1C=C(Br)C(=O)C(Br)=C1)c1cc(Br)c(O)c(Br)c1`, for which the Potency result in experiment [1], in [2], in [3], in experiment [4], in experiment [6] and in [9] was “inactive” each time. Also, the Potency result in experiment [11], in experiment [12], in experiment [13], in experiment [14], in [15] and in [16] was “inactive” in each case. The Potency result in [17] was “inactive”.
As for `OC1(c2ccccc2)CCNCC1`, the Potency result in experiment [1], in experiment [2], in experiment [3], in experiment [4], in [5] and in experiment [6] was “inactive” each time. For the same molecule, the Potency result in experiment [7], in experiment [8], in experiment [9], in experiment [10], in experiment [11] and in experiment [18] was “inactive” in each case. The Potency result in [13], in [14], in experiment [15], in experiment [16] and in [17] was “inactive” each time.
Turning to `CCC1CO1` (stereo not drawn), the Potency entry in [1], in experiment [2], in experiment [3], in experiment [4], in experiment [5] and in experiment [6] was “inactive” each time. The Potency result in [8], in experiment [9], in experiment [10], in [11], in [13] and in experiment [14] was “inactive” in each case. The Potency result in experiment [15], in [16] and in [17] was “inactive” each time.
As to `Clc1ccc(Nc2nnc(Cc3ccncc3)c3ccccc23)cc1`, the Potency result in [1], in [2], in [3], in experiment [19], in experiment [7] and in experiment [8] was “inactive” throughout. Also, the Potency entry in [9], in experiment [10], in experiment [11], in experiment [20], in [13] and in [14] was “inactive” each time. Besides, the Potency entry in experiment [17] was “inactive”. For the same molecule, in [12], the Potency was 29.8 µM (active).
Take `Cc1cccc(N(C)C(=S)Oc2ccc3c(c2)CCC3)c1`: the Potency result in experiment [1], in experiment [2], in experiment [3], in experiment [4], in experiment [5] and in experiment [6] was “inactive” throughout. Also, the Potency result in experiment [7], in experiment [8], in experiment [10], in experiment [11], in experiment [12] and in experiment [13] was “inactive” each time. The Potency result in [14], in experiment [15], in experiment [16] and in experiment [17] was “inactive” throughout. Also, the PLD induction in experiment [20] is -4.02% [at 7.66 µM].
Take `CCCCCCC(C)(C)C(=O)O`: the Potency entry in [1], in experiment [2], in experiment [3], in [4], in [6] and in experiment [7] was “inactive” each time. The Potency entry in experiment [8], in experiment [9], in [18], in experiment [12], in [13] and in experiment [14] was “inactive” each time. The Potency result in [15], in experiment [16] and in experiment [17] was “inactive” throughout.
